Reference: PubChem BioAssay AID2279 (Southern Research Specialized Biocontainment Screening …, 2010)
Potency and affinity values are given separately.

Assay: HIV-1 Env-mediated cell fusion inhibitors, dose response, CCR5-tropic Env (AID 2279)
Conditions: CCR5-tropic HIV-1 Env, reporter read-out; series mostly up to 50 µM; inhibition: at the top concentration; call rule not given here

inhibition, inactive:
CC(C)CS(=O)(=O)C1=NN2C(=N)/C(=C\c3ccc(OC(=O)c4ccco4)cc3)C(=O)N=C2S1 20.7%
CCCOc1ccc(C(=O)NNC(=S)NC(=O)c2cc(-c3ccccc3)nc3ccccc23)cc1 6.27%
Cc1noc(NS(=O)(=O)c2ccc(NC(=O)Nc3ccc(Cl)c(Cl)c3)cc2)c1C 26.8%
COc1ccc(C(=O)COC(=O)c2ccccc2NS(=O)(=O)c2ccc(O)c([N+](=O)[O-])c2)cc1 -1.29%
COc1cc(/C=C2/C(=O)NN(c3ccc(C)c(Cl)c3)C2=O)cc([N+](=O)[O-])c1O -5.49%
CCCCCOc1ccc(C2C(C(=O)c3ccc(C)o3)=C(O)C(=O)N2c2cc(C)on2)cc1 (centres undefined) 37.2%
Cc1cccc(S(=O)(=O)Nc2nc3ccccc3nc2Nc2cccc(C(=O)O)c2)c1 20.8%
O=C1NN(c2ccc(Cl)cc2)C(=O)/C1=C\c1ccc(-c2cccc(C(=O)O)c2)o1 19.7%
CC(C)S(=O)(=O)C1=NSC2=NC(=O)/C(=C\c3ccc(-c4ccccc4)o3)C(=N)N21 20.1%
O=C(Nc1cc(C(=O)Nc2ccccc2C(=O)O)cc(C(=O)Nc2ccccc2C(=O)O)c1)c1ccccc1 15.2%
CC(C)c1ccc(OCC(=O)Nc2cccc(C(=O)Nc3ccccc3C(=O)O)c2)cc1 -1.84%
CCOc1cc(/C=C2/C(=N)N3C(=NC2=O)SN=C3S(C)(=O)=O)ccc1OS(=O)(=O)c1ccccc1 10.1%
COc1ccccc1OCCOc1ccc(/C=C2\C(=N)N3N=C(S(C)(=O)=O)SC3=NC2=O)cc1 8.49%
O=C(O)CSCC(=O)N(Cc1ccccc1)c1nc(-c2ccccc2)c(-c2ccccc2)s1 30.6%
